Data on 72 compounds can be found in PubChem BioAssay AID504357 (The Scripps Research Institute Molecular Screening Center, 2011).

By inhibition is commonly meant the change of the read-out against control, counted positive when it falls.

Values joined by “and” are separate entries in the source; they are usually repeats but may differ in a detail not shown here. Equal values may be shown once. About 700 (0.21%) of roughly 340,000 compounds were called active. This is one part of a sample in which actives are shown more often than they occur. A number with no mark means an inactive call. No stated cut-off is given here; in the data, active means inhibition above about 22% (passing the limit was not always enough); inactive means the rest.

The target in this assay is Mu-type opioid receptor (Homo sapiens) + Delta-type opioid receptor (Homo sapiens) (UniProt P35372+P41143). Briefly: inverse agonists of MOR-DOR heterodimerization, primary screen, cell-based, luminescence (AID 504357).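 Further: 0% = cells with DMSO and 100% = wells without cells with DMSO.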 The note with it: cell-based MOR-DOR heterodimer luminescence, inverse agonism; at 9.3 µM; stronger effect = higher value.
Mu-type opioid receptor (Homo sapiens) + Delta-type opioid receptor (Homo sapiens), sequence (P35372 whole entry, looked up): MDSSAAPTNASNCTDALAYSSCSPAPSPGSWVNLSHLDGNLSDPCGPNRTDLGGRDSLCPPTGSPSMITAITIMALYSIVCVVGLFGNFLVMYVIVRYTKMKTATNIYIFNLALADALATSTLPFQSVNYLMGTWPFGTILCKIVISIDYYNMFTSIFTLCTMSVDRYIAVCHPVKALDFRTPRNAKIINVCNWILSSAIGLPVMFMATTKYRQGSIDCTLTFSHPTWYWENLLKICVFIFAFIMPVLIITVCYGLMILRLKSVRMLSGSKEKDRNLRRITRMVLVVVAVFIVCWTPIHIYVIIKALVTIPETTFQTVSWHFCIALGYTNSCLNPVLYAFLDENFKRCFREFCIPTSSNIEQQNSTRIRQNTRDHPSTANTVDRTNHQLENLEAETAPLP
Mu-type opioid receptor (Homo sapiens) + Delta-type opioid receptor (Homo sapiens), sequence (P41143 whole entry, looked up): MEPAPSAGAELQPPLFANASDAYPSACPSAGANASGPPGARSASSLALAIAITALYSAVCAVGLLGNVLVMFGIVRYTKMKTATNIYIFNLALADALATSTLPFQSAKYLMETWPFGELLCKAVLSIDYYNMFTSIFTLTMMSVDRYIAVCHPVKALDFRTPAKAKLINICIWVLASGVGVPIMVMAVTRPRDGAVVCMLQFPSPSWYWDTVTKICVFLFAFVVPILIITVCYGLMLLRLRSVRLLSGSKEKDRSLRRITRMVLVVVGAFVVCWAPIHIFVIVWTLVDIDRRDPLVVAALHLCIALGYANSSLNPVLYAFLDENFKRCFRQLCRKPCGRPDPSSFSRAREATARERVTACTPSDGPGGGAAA
Consider `O=C1CCC(=O)N(O)CCCCCNC(=O)CCC(=O)N(O)CCCCCNC(=O)CCC(=O)N(O)CCCCCN1`, for which the inhibition was 8.42%.

`Cc1ccc2c(c1)C(O)(CC(=O)c1cccnc1)C(=O)N2` (configuration not stated): the inhibition was 37.3% (active).

As to `CCOC(=O)C1CCN(C(=O)CN2C(=O)c3cccnc3Oc3ccc(C)cc32)CC1`, the inhibition was 20%.

As to `Cc1ccccc1NC(=O)CSC1=NCCN1`, the inhibition is 6.55%.

For the compound `CCC1Nc2ncnc(N3CCN(c4ccccc4)CC3)c2N(Cc2ccc(Cl)cc2)C1=O` (configuration not stated), the inhibition was 72.3% (active).

On to `Cc1cc(O)c(C2(O)C(=O)Nc3ccccc32)cc1C` (configuration not stated), for which the inhibition was 10.4%.

`CC(C)OC(=O)CN1C(=O)C(=O)c2ccccc21`: the inhibition is 96.4% (active).

With `CCOC(=O)c1cccc(NC(=O)C2CCN(c3ncnc4c3nc3n4CCCCC3)CC2)c1`, the inhibition was -0.14%.

For `COc1ccccc1N1CCN(CC(=O)Nc2ccnn2C2CCCC2)CC1`, the inhibition was 0.88%.

Turning to `Cc1cccc(CC2(O)C(=O)Nc3ccccc32)n1` (configuration not stated), the inhibition is 15.9%.

Regarding `O=C(O)c1ccc(S(=O)(=O)N2CCOCC2)o1`, the inhibition was -0.55%.

Turning to `Cn1nc([N+](=O)[O-])nc1Sc1ccc(C(C)(C)C)cc1`, the inhibition is -22.7%.

`COc1ccc(-c2ccc(CNCCCN3CCOCC3)o2)cc1Cl`: the inhibition was -3.74%.

Take `Cc1ccc(C(=O)CNc2ccc(F)cc2)cc1`: the inhibition is 42.7% (active).

Turning to `O=C(Nc1cccc(Br)c1)C1CC(=O)N(C2CCCC2)C1` (configuration not stated), the inhibition is -5.3%.

As to `CCCNC(=O)CCn1cc(-c2ccc(OC)cc2)nc1CCN`, the inhibition was 7.6%.

As for `O=C1N=C(N2CCOCC2)CS1`, the inhibition is 0.02%.

In the case of `Cc1ccc(Nc2nnc(SC(C)C(=O)NC3CC3)s2)cc1` (configuration not stated), the inhibition was 5.95%.

Consider `CCN1C[C@@H]2[C@@H]3C(=O)N(Cc4ccccc4)C(=O)[C@@H]3[C@](C)(C1=O)N2C(=O)c1ccc(C(C)(C)C)cc1`, for which the inhibition was 0.58%.

As for `CN(C(=O)CCn1c(=S)oc2ccccc21)C1CCCCC1`, the inhibition is 10.3%.

Regarding `Cn1ccs/c1=N\S(=O)(=O)c1ccc(C(C)(C)C)cc1`, the inhibition is 4.78%.

Regarding `CC(C)c1ccc(S(=O)(=O)N2CCN(C(=O)c3ccc(N4CCCC4)c([N+](=O)[O-])c3)CC2)cc1`, the inhibition was 19.3%.

For the compound `CCOc1ccc(NC(=O)c2ccc(NC(=O)C3CCCO3)cc2)cc1` (configuration not stated), the inhibition is 12.6%.

Consider `Cc1ccc(NNC(=O)c2cccs2)cc1Cl`, for which the inhibition was 53.4% (active).

Regarding `CCOC(=O)c1sc(-c2cccc([N+](=O)[O-])c2)cc1N`, the inhibition was -25.6%.

Turning to `COc1ccccc1CN1CCCC(N2CCN(c3ccc(F)cc3)CC2)C1` (configuration not stated), the inhibition was 8.79%.

With `Cc1cc(=O)oc2c1c(C)nn2-c1ccc(Cl)cc1`, the inhibition was 11%.

For the compound `Cc1cccc(C)c1NC(=O)C(Cl)C(=O)c1ccccc1` (configuration not stated), the inhibition is 34.4% (active).

With `COc1cccc(C(CC(=O)NCCN2CCOCC2)NS(=O)(=O)c2ccc(C)cc2)c1OC` (configuration not stated), the inhibition was 4.11%.

As to `COc1cccc(-c2ccc(C#N)c(SCC(=O)NCCc3ccc(Cl)cc3)n2)c1`, the inhibition was -45.6%.

In the case of `O=C(NCC1COc2ccccc2O1)C1(c2ccccc2)CCCC1` (configuration not stated), the inhibition was 4.79%.

Take `COc1cc(C(C)=O)ccc1OC(=O)CN1C(=O)c2ccccc2C1=O`: the inhibition is 17.3%.

Take `COc1ccccc1C(=O)NC(=O)COC(=O)c1ccco1`: the inhibition was 3.92%.

As for `COc1cc(C(=O)OC(C)C(=O)NCC2CCCCC2)cc(NC(=O)c2ccco2)c1OC` (configuration not stated), the inhibition is -157%.

In the case of `CN1CC(=O)N=C1N`, the inhibition was 16.7% and 15.6%.

For the compound `Cc1nc2cc(NC(=O)CSc3nc4c(C)cccc4cc3C#N)ccc2s1`, the inhibition was 12.7%.

`CC(=O)Nc1ccc(S(=O)(=O)N2CCN(c3ccc([N+](=O)[O-])c(NCCN4CCOCC4)c3)CC2)cc1`: the inhibition was 4.65%.

With `COc1ccc(NC(=O)CSc2nnc(Cc3ccccc3)c(=O)n2N)cc1`, the inhibition is 4.15%.

As to `O=C(c1ccco1)N1CCN(C(=O)C2CC(c3ccc(Cl)c(Cl)c3)=NO2)CC1` (configuration not stated), the inhibition was 9.92%.

In the case of `Cc1cccc(-n2c(Cc3cc(=O)[nH]c(=O)[nH]3)nnc2SCC(=O)Nc2cccc(C(F)(F)F)c2)c1`, the inhibition is -3.78%.

`CCCCCC(O)(CCN1CCCCC1)c1ccccc1` (configuration not stated): the inhibition was 4.99%.

As for `CNS(=O)(=O)c1ccc(N2CCCC2=O)c([N+](=O)[O-])c1`, the inhibition was -2.31%.

As to `CCN(CCCNC(=O)C1CCN(S(=O)(=O)c2cnc[nH]2)CC1)c1ccccc1`, the inhibition was -0.9%.

With `CSc1ccc(Cl)c(C(=O)OCC(=O)N2CCNC2=O)c1`, the inhibition was 16.2%.

On to `O=C(NNC(=O)c1ccc(Cl)cc1Cl)c1cccs1`, for which the inhibition was 2.42%.

As to `Cc1ccc(NC(=O)CN2CCCCC2)c2c1CC(C)(C)O2`, the inhibition was -2.22%.

For the compound `CC(CC(=O)N1CCN(c2ccccc2)CC1)S(=O)(=O)c1ccc2c(c1)NC(=O)CS2` (configuration not stated), the inhibition was 4.28%.

For the compound `CCSC1=NCCN1S(=O)(=O)c1ccc(F)cc1`, the inhibition is 2.33%.

Regarding `CCOc1ccc(NC(=O)c2cccc3c2C(=O)N(CC2CCCO2)C3)cc1` (configuration not stated), the inhibition is 23.6% (active).

On to `CSCCC(NC(=O)COc1ccccc1)C(=O)OCCOc1ccc(Br)cc1` (configuration not stated), for which the inhibition is -28.3%.

In the case of `COc1ccc(CNCCCn2cnc3c(OCc4ccccc4)ncnc32)cc1`, the inhibition is 11.7%.

In the case of `Nc1nnc(C2CCCC2)s1`, the inhibition is 11.4%.

For `COC(=O)Cc1c(-c2[nH]c3ccccc3c2CC(=O)OC)[nH]c2ccccc12`, the inhibition is 42.2% (active).

With `O=C1c2ccccc2C(=O)N1c1ccccc1S(=O)C(F)(F)F` (configuration not stated), the inhibition is 1.53%.

In the case of `COc1cc2sc(C)nc2cc1C`, the inhibition is -8.04%.

In the case of `CC(=O)N1c2ccc(S(=O)(=O)N3CCCC(C(=O)Nc4ccc(C)cc4C)C3)cc2CC1C` (configuration not stated), the inhibition was -10.6%.

`CCCCC(=O)NNC(=S)NC(=O)C(c1ccccc1)c1ccccc1`: the inhibition was 27.8% (active).

As to `Cc1nc2nc(SCC(=O)Nc3cccc(F)c3)[nH]c2cc1Br`, the inhibition was -28.8%.

For `Cc1ccccc1C(CC(=O)c1cccs1)C(C#N)C#N` (configuration not stated), the inhibition was 8.61%.

In the case of `Cc1cccc2c1N(CCOc1ccccc1)C(=O)C2=O`, the inhibition is 55.7% (active).

Regarding `CCCCCC(=O)NC(=S)NNC(=O)c1ccc([N+](=O)[O-])cc1`, the inhibition was -3.86%.

For `N#C/C(=C/c1ccc(Cl)cc1)NC(=O)c1ccccc1`, the inhibition was -2.56%.

For `O=C(NCCN1CCOCC1)/C(=C/c1ccc(F)cc1)NC(=O)c1ccccc1`, the inhibition was 18.7%.

Turning to `COC(=O)[C@H]1Cc2cnoc2C[C@]1(C)C(=O)O`, the inhibition is 8.29%.

With `CC(C)(C)SCCSC1=CC(=O)CC(c2ccccc2)C1` (configuration not stated), the inhibition was -50%.

For `CCN(CC(=O)NCc1ccco1)S(=O)(=O)c1ccc(F)cc1`, the inhibition was -7.35%.

As to `CC1CN(S(=O)(=O)c2ccc(C(=O)NN3CCN(C)CC3)cc2)CC(C)O1` (configuration not stated), the inhibition was -5.71%.

As to `Cc1cc(C)cc(NC(=O)C2CCCN2S(=O)(=O)c2cccc3cccnc23)c1` (configuration not stated), the inhibition is 7.78%.

`O=S(=O)(c1ccc(Br)c2ccccc12)N1CCOCC1`: the inhibition was 15.2%.

In the case of `Cn1c(=S)sc2ccc3ccccc3c21`, the inhibition was -28.3%.

Turning to `Cc1cccc(NC(=O)Cc2ccc(Br)cc2)n1`, the inhibition is 2.04%.

For `Cc1cccc2c1N(CC(=O)OC(C)C)C(=O)C2=O`, the inhibition is 67.2% (active).
